Screens deposited in PubChem BioAssay by National Center for Advancing Translational Sciences (NCATS).
Shown are actives, neighbours in structure and some others; about 1% of the full set was active somewhere.
TSHR antag – human thyrotropin receptor antagonism | activity change, negative = inhibition, % at 11.5 µM | P16473 | 330,000 compounds, 0.2% hits | TSHR-expressing cells, TSH-stimulated cAMP HTRF, 2 h; hits give low values | AID 504810;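 active = activity change below a set negative limit, meaning inhibition stronger than a set level, cut at about -70% in these data; inconclusive = activity change between two set negative limits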; note: % is set by controls: 0 for no effect and ±100 for the full control effect
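Freshly harvested TSHR cells receive pin-tooled compound, then EC80 TSH at 4nM final. After 2 hours at 37 deg C, antibody in lysis buffer and cAMP-d2 are added; 30 minutes at ambient temperature precede the HTRF read.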
NPSR antagonist – antagonists of human neuropeptide S receptor cAMP signaling | CHO-NPSR cells, cAMP TR-FRET, antagonist mode | Q6W5P4 | 220,000 compounds, 1% hits | AID 1461 | Potency, µM (highest dose often 38.3 µM), for the others: at the highest dose activity change, negative = inhibition, hits mostly inhibitors; note: potency is the fitted concentration of half-maximal effect; % is set by controls: 0 for no effect and ±100 for the full control effect; nearly all actives have a fitted effect of over 50% in size
Target sequence (Q6W5P4 whole entry, looked up): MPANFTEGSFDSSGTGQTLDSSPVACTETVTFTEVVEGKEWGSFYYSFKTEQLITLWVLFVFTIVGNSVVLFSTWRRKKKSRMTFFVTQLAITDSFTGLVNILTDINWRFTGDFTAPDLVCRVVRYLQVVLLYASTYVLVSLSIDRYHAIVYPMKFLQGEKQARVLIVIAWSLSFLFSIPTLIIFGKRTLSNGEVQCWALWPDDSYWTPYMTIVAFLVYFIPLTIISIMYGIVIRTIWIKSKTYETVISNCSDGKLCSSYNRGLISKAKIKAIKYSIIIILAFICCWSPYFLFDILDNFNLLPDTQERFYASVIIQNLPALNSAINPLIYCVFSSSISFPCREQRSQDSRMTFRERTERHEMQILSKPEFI
TR SRC2 fluor cs – counter-screen for TRb-SRC2 inhibitors: fluorescence interference | Potency, µM (titrated, usually from 106 µM), for the others: at the top dose fluorescence change, negative = quenching | TRb/SRC2 Texas Red total fluorescence interference | 280,000 compounds, 0.29% hits | AID 1479; active = well fitted curve in either direction with a large enough effect; inconclusive = small, poorly fitted or top-dose-only effect; note: potency is the fitted concentration of half-maximal effect; % is set by controls: 0 for no effect and ±100 for the full control effect
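Human TRβ ligand-binding domain (0.6 uM) and Texas Red SRC2 peptide (20 nM) in Tris buffer with 1 uM T3 and 5% DMSO were incubated with pinned compound for 5 hr at ambient temperature. Total fluorescence was computed as S + 2P (555/632 nm).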
Coupling enz – counter-screen for Giardia aldolase inhibitors: coupling enzyme system; coupling enzyme system counterscreen, AmpLite Red fluorescence; activity change, negative = inhibition, % at 58.2 µM, hits read low; 290,000 compounds, 0.67% hits; AID 2472; in the data active = activity change below about -30%; note: % is set by controls: 0 for no effect and ±100 for the full control effect
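First, compound is pin-transferred into glyceraldehyde-3-phosphate coupling-enzyme reagent at 57.5 uM final and held 10 min at RT. Next, substrate, coupling system and AmpLite Red are added. After 20 min RT, fluorescence (525/598 nm) is read.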
TCR act – activators of T cell receptors; primary human leukocytes, anti-CD3, IL-2 HTRF, 48 h; Potency, µM (doses to about 9.22 µM), inactives show at the highest dose activation of IL-2 secretion, hits mostly activators; 330,000 tested, under 10 active; AID 504894; note: % of control where 0% means no effect
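TCR engagement came from a-CD3 beads alone, with compounds added to primary human leukocytes for 48 hr. Secreted IL-2 bridged europium cryptate- and d2-labelled anti-IL-2 antibodies, giving FRET emission at 665nm after 320nm excitation.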
TRb-SRC2 inh – TRbeta-SRC2 interaction inhibition | P10828 | TRbeta-SRC2 peptide binding, fluorescence polarization; receptor liganded with 1 µM T3 | Potency, µM (series often up to 106 µM), for inactives: top-dose activity change, negative = inhibition, usual class: inhibitors | 280,000 compounds, 0.065% hits | AID 1469;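 note: potency is the fitted concentration of half-maximal effect; plate controls were bound peptide for no effect and peptide without receptor for full effect; nearly all actives have a fitted effect of over 50% in size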
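Decrease in fluorescence polarization of 20 nM Texas Red SRC2 coactivator peptide flagged inhibition of its binding to 0.6 uM TRb LBD; 1 uM T3 included, incubation 5 hr, ex 555/em 632 nm.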
Numbers without * were called inactive; ? = inconclusive; nt = no result shown; [ ] = another dose, or the depositor's remark. Unless noted, calls come from the whole dose curve; as a rule, active = well fitted curve in the direction sought with a large enough effect; inconclusive = small, poorly fitted or top-dose-only effect, or another doubt; inactive = no such curve, though single readings can be large; an effect the other way counts as inactive or inconclusive.

SMILES | TSHR antag | NPSR antagonist | TR SRC2 fluor cs | Coupling enz | TCR act | TRb-SRC2 inh
COc1cccc(C2=CC(c3ccccc3)n3ncnc3N2)c1 (configuration not stated) | -1 | -5%[46.1 µM] | -5% | 2 | nt | 9%
CC(C)(C)c1cc[n+](C2=C([O-])c3ccccc3C(=O)/C2=N\S(=O)(=O)c2cccs2)cc1 | 13 | ? | -9% | -57* | 11% | 8%
O=C(COc1ccc(Cl)cc1)Nc1ccc2nc(SCC(=O)N3CCCC3)sc2c1 | nt | nt | -18% | nt | nt | 4%
OCC1OC([S-])[C@H](O)C(O)C1O.[Au+] (some centres not stated) | nt | nt | 13µM*[quencher] | 1 | nt | ?
Cc1ccc(S(=O)(=O)Nc2cccc(-c3ccc(N4CCCC4)nn3)c2)c(C)c1 | nt | nt | 0% | nt | nt | 7%
O=S(=O)(c1ccccc1)N1CCN=C1SCc1ccc(Cl)c(Cl)c1 | -7 | -27% | 0% | -5 | -1%[46.1 µM] | -1%
O=C(Nc1ccc(Cl)cc1N1CCOCC1)C1CCCCC1 | -6 | nt | nt | 3 | 1% | nt
Nc1ccc2cn[nH]c2c1 | 5 | 6% | 0% | -32* | 2% | 2%
CC[C@@H](C)[C@H](NC(=O)OC(C)(C)C)c1nnc(S(=O)(=O)Cc2cc(C)ccc2C)o1 | ? | 10µM* | 0% | -2 | 1% | 0%
COc1cc(OC)c(N(C)C(=O)C2CCCN(c3ncnc4c3nc3n4CCCCC3)C2)cc1Cl (configuration not stated) | nt | nt | ? | nt | nt | 4%
CC(=O)/C(=N\Nc1ccc(Cl)cc1)Sc1nnc(-c2ccccc2)n1-c1ccccc1 | -15 | -58% | 2% | -3 | 2%[46.1 µM] | -8%
Cc1ccc(C=C2C(=O)c3ccccc3C2=O)s1 | 12 | ? | 45µM*[fluorescent] | 6 | -5% | ?
Nc1ccc(N2CCCCCC2)cc1 | -4 | ? | 25% | -35* | nt | 45µM*
COc1cc2c(cc1OC)/C(=C/C(=O)N1CCOCC1)NC(C)(C)C2 | -10 | 9%[46.1 µM] | -1% | 2 | -4% | 12%
O=C(COc1ccc(F)cc1)Nc1ccc2nc(SCC(=O)N3CCOCC3)sc2c1 | nt | nt | ? | nt | nt | -9%
O=c1oc2ccccc2c(Nc2cc3ccccc3cc2O)c1[N+](=O)[O-] | 4 | 19% | 1% | -56* | -2% | 2%
Cc1c(C(=O)c2ccc(F)cc2F)c2ccccn2c1CCC#N | 30 | nt | nt | -40* | 0% | nt
Cc1ccc(-c2csc(NC(=S)NC(=O)/C=C/c3ccco3)n2)cc1 | -38 | 10µM* | -2% | nt | -10% | 1%
CC(C)Sc1ncc(Cl)c(C(=O)Nc2ccc(S(=O)(=O)N3CCCCC3C)cc2)n1 (configuration not stated) | nt | nt | 1% | nt | nt | 4%
Cc1nc2cc3nc(C(F)(F)F)[nH]c3cc2[nH]1 | 1 | 6% | -4% | -36* | -3%[46.1 µM] | -2%
CCCCn1cc(S(=O)(=O)c2ccc(Cl)cc2)c(=O)c2cc(F)c(N3CCCC(C)C3)cc21 (configuration not stated) | nt | nt | 100µM*[quencher] | nt | nt | -15%
COc1cccc(F)c1C(=O)NC(=O)Nc1ccc2nc(C)oc2c1 | 13 | 3% | ? | -31* | -82% | -26%
COCCOC(=O)c1[nH]c2c(c1C)C(=O)C(C(=O)OC)C(C)C2 (configuration not stated) | -6 | -9%[46.1 µM] | 1% | -36* | -1% | -9%
COC(=O)c1ccccc1NC(=O)/C=C/c1ccco1 | 25 | 1% | 3.2µM*[quencher] | -1 | 0%[46.1 µM] | ?
O=C(Nc1ccccc1)NC1CCS(=O)(=O)C1 (configuration not stated) | 5 | -17%[46.1 µM] | 0% | 2 | 8%[46.1 µM] | 1%
COc1ccc2c(C#CCCO)c(-c3ccc(S(C)(=O)=O)cc3)sc2c1 | -3 | nt | nt | nt | 3% | nt
CN1CCc2c(n(CC(O)CN(CCO)CCO)c3ccccc23)C1=O (configuration not stated) | 29 | 20% | 1% | -51* | -1% | 4%
COc1cccc(CNc2ccc3c(c2)ncn3C)c1OC | 0 | nt | 0.0089µM*[quencher] | 2 | nt | -5%
